Results reported in PubChem BioAssay (NCI).
The panel holds about 83,000 compounds, 20% with a hit somewhere; the sample as a whole holds those more often.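 Interpretation: 100, growth as untreated; towards 0, rising growth inhibition; 0, no net growth; 0 to -100, cell death. Compounds scoring below 10 were considered active.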 Values without a mark were called inactive. Activity calls are given as the source filed them.

Test system: MDA-MB-231 breast
Experiment: NCI-60 one-dose screen, 48 h (100 = growth as untreated, 0 = no growth, -100 = all killed)
Settings: 10 µM unless noted

SMILES	growth
CCCCCCCCCCCCCCCCCCOc1ccccc1CC(=O)OCC[N+]1(C)CCCC1	4.95% (active)
COc1ccc(-c2nc(/C=C3\SC(=NCc4ccccc4)NC3=O)c3ccccn23)cc1	-13.9% (active)
COc1ccc2c3c([nH]c2c1)C(=O)c1nc(C)ccc1C3=O	49.8%
CN(CCOc1ccc(C#N)cc1)CCOc1ccc(C#N)cc1	71.2%
CCN1C(=O)N(CC)C2C1NN=c1s/c(=C\c3cccc([N+](=O)[O-])c3)c(=O)n12 (configuration not stated)	12.4%
O=C(CCCCCCN1CC(=O)N2[C@H](c3cc(Br)cs3)c3[nH]c4ccccc4c3C[C@H]2C1=O)NO	44%
Cc1ccc(/C=C2\CN(C(=O)OC(C)(C)C)C/C(=C\c3ccc(C)cc3)C2=O)cc1	88.3%
CN(C)CCNC(=O)c1cccc(-c2cnc3ccc(-c4ccc5c(c4)OCO5)nn23)c1	77.9%
Cn1c(=O)c2c(nc(NC3=NS(=O)(=O)c4ccccc43)n2CC(=O)N2CCc3ccccc32)n(C)c1=O	94.3%
Cc1ccc(NC(=S)NNC(=S)NNc2ccccc2)cc1C	104%
C=CCn1c(SCC(=O)Nc2ccc(C(=O)/C=C/c3cc4cc(OC)ccc4nc3Cl)cc2)nnc1-c1ccc(Br)cc1	80.5%
CCCC(=O)NC(c1ccc2c(c1)OCO2)c1ccc2cccnc2c1O (configuration not stated)	31.2%
c1ccc(C2=NN[C@H](c3cn(-c4ccccc4)nc3-c3ccccc3)C2)cc1	14%
C[C@@H]1CCC[C@H]1CC(N)C(=O)O (some centres not stated)	121%
O=C1c2cccnc2C(=O)c2c1c(C(=O)NCCCN1CCCCC1)c1ccccn21	-3.12% (active)
CCCCCCCCn1ccc2cc(NC(=O)Cn3cc(CN4CCCCC4)nn3)ccc21	-37.1% (active)
COC(C(=O)[C@@H](O)[C@@H](C)O)[C@@H]1Cc2cc3cc(O[C@H]4C[C@@H](O[C@H]5C[C@@H](O)[C@H](O)C(C)O5)[C@H](O)C(C)O4)c(C)c(O)c3c(O)c2C(=O)[C@H]1O[C@H]1C[C@@H](O[C@H]2C[C@@H](O[C@H]3C[C@@H](O)[C@H](OC)C(C)O3)[C@@H](O)C(C)O2)[C@H](O)C(C)O1 (some centres not stated)	17.2%
CCCCN1C(=O)/C(=c2\sc3n(c2=O)C2C(NN=3)N(CC)C(=O)N2CC)c2ccccc21 (configuration not stated)	8.32% (active)
COc1ccc2c(O)c(/C=C3\N=Nc4ncccc43)oc2c1C[C@H]1CCNC[C@H]1F	-6.95% (active)
COc1ccc2c(O)c(/C=C3\N=Nc4ccccc43)oc2c1C[C@@H]1CCNC[C@H]1F	15.4%
COc1ccc(N2CCC(=O)NC2=S)cc1	102%
CC(=O)OCc1nc(C#N)c(N(C)C)o1	94.9%
O=C(Nc1ccc(NC(=O)c2cc(=O)[nH]c3ccccc23)cc1)Nc1cccc(C(F)(F)F)c1	26.7%
CCN(CC)CCCN1C(=O)c2c(c(C)c3c(oc4cc(O)ccc43)c2C)C1=O	-80.3% (active)
COc1cc(OC)cc(C2=C3CC[C@@H]4[C@H](CC[C@]5(C)C(=O)CC[C@@H]45)C3=CC3C(O)c4cccnc4N4C(=O)COC234)c1 (some centres not stated)	97.8%
Oc1ccc(CN2CCC(N3CCCCC3)CC2)c2cccnc12	15.2%
CN(C)CC(=O)Nc1ccc2ncnc(Nc3ccc(Oc4cccc(C(F)(F)F)c4)c(Cl)c3)c2c1	49.1%
